Measurements as given in publication PMC4336329 (PLoS ONE, 2015).
Out of some 310,000 compounds screened, about 14,000 (4.5%) showed an effect of 50% or more. The effect is printed as a negative number. For the sample, strong results were picked, then their nearest neighbours and some compounds at random.

target: human ether-à-go-go-related gene (hERG) potassium channel (human, UniProt Q12809); assay: primary screen, population patch clamp on CHO cells stably expressing hERG; higher = less effect of the substance
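Note: peak tail current of the secondary pulse compared with the same well before compound.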

Sequence of human ether-à-go-go-related gene (hERG) potassium channel (Q12809 whole entry, looked up): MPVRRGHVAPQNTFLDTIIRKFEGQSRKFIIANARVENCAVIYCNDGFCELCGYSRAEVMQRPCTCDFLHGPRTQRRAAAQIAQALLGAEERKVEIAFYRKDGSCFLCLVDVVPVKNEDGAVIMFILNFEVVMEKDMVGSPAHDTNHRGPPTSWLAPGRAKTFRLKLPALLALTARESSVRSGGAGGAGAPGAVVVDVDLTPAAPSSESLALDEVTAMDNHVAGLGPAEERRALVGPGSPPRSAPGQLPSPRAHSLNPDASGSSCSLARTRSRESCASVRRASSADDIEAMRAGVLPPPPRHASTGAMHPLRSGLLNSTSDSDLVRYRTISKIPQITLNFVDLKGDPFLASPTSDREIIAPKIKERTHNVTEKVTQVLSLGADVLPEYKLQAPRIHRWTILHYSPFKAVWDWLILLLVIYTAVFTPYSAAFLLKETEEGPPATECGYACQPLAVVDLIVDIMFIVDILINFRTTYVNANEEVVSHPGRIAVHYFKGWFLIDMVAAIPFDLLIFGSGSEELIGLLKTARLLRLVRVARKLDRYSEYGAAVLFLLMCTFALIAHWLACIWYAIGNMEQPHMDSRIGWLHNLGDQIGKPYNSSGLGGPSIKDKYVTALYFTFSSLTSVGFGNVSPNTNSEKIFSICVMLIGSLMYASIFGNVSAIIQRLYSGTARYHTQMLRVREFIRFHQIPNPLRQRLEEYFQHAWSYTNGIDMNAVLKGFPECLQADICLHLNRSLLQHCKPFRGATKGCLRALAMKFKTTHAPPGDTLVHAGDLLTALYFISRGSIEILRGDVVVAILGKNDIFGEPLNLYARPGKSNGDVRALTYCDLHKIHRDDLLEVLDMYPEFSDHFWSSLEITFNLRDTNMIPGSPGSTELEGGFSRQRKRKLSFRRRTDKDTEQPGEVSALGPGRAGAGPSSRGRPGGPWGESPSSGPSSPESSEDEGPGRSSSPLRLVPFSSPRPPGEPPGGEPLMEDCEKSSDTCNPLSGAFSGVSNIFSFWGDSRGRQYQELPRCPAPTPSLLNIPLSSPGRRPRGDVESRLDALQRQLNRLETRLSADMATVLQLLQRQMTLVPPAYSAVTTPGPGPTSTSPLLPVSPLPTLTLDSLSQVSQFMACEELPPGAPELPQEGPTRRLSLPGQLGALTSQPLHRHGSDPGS

Row | SMILES | hERG current change (%, negative = inhibition) at 10uM [%]
1 | COc1ccc(S(=O)(=O)N/N=C/c2ccc(OCCN3CCOCC3)c(OC)c2)cc1 | 1.42
2 | CCCCN(CCCC)CC(O)COc1ccc(Br)cc1 (stereo not shown) | -74.4
3 | Cc1ccc2c(c1)c1c(n2CC(O)CN2CCOCC2)CCCC1.Cl (stereo not shown) | 9.32
4 | CCOc1ccc2nc(N(CCN(CC)CC)C(=O)c3ccc([N+](=O)[O-])cc3)sc2c1.Cl | -65.7
5 | CC(CNC(=O)CCC(=O)N1CCOc2ccc(Cl)cc21)c1ccccc1 (stereo not shown) | -40.6
6 | CCOC(=O)COc1ccc(S(=O)(=O)Nc2ccc3c(c2)OCCO3)cc1 | -3.24
7 | CCOc1ccc(OCc2cccc(C(=O)N3CCCCCC3)c2)cc1 | -69.3
8 | CC(=O)c1sc(NC(=O)CS(=O)(=O)c2ccccc2)nc1C | -25.3
9 | O=c1[nH]cc(S(=O)(=O)N2CCOCC2)c(=O)[nH]1 | -7.17
10 | CC(=O)Oc1c(C(=O)c2nnc(C)o2)c(=O)n(Cc2ccccc2)c2ccccc12 | 1.56
11 | COc1ccc(-n2ncc3c2CC(C)(C)CC3NC(=O)Cc2nonc2C)cc1 (stereo not shown) | 3.4
12 | O=C(OCc1cccnc1)C1=Cc2ccccc2OC1 | -64.9
13 | NNC(=O)c1sccc1OCc1ccc(Cl)cc1Cl | -18.5
14 | COc1ccc2ccc(O)c(CN3CCN(S(=O)(=O)c4cc([N+](=O)[O-])ccc4C)CC3)c2c1 | -4.29
15 | Cc1cccc(-n2cc(CN(C)Cc3nccn3C)c(-c3cccc(F)c3)n2)c1 | -6.01
16 | COc1ccc(CCN(C)CC(O)c2ccccc2)cc1OC.O=C(O)C(=O)O (stereo not shown) | -32.2
17 | Cc1ccnc(NC(=O)C2CCN(S(=O)(=O)c3ccc(Cl)c(C(F)(F)F)c3)CC2)c1 | -14.2
18 | CCC(c1nnnn1CCc1ccccc1)N1CCN(C(=O)c2ccco2)CC1.Cl (stereo not shown) | -28
19 | Cc1ccc2nc(SCC(=O)Nc3ccc4c(c3)CCC4)[nH]c2c1 | 8.84
20 | COCCCNC(=O)c1cc2c(=O)n3cccc(C)c3nc2s1 | 7.44
21 | O=C(Nc1cccc(Cl)c1)OCc1cncs1 | -2.42
22 | Cc1ccccc1/C=C1\SC(=S)N(/N=C/c2cc([N+](=O)[O-])ccc2O)C1=O | 8.13
23 | O=C(c1ccc(CN2CCOCC2)cc1)N1CCN(c2ccccc2)CC1 | 3.02

Row | SMILES | hERG current change (%, negative = inhibition) at 10uM [%]
24 | O=C(NCCNc1nccc(C(F)(F)F)n1)c1cccs1 | -11.3
25 | C/C(=N\NC(=O)c1cc2ccccc2cc1O)c1ccccn1 | -3.94
26 | CCCCOC(=O)CSc1nnc(-c2cc(OC)c(OC)c(OC)c2)o1 | -11.9
27 | O=C1CC(NS(=O)(=O)c2ccc([N+](=O)[O-])cc2)CN1c1ccc2c(c1)OCCO2 (stereo not shown) | -1.64
28 | O=C(Nc1ccc(Cl)cn1)c1ccc(-c2ccc(Cl)c(Cl)c2)o1 | 10.1
29 | C=CCOc1ccccc1CN1CCN(CCc2ccccc2)C(CCO)C1 (stereo not shown) | -59.4
30 | Cc1cccc(CN2C(=O)/C(=C\c3ccc(C(=O)NCCCN4CCN(C)CC4)cc3)Oc3ccccc32)c1 | -4.13
31 | COCc1c(C(=O)OCC(=O)NCCc2ccc(S(N)(=O)=O)cc2)oc2ccccc12 | -0.489
32 | CS(=O)(=O)c1ccc(C(=O)OCC(=O)NC2CCS(=O)(=O)C2)cc1[N+](=O)[O-] (stereo not shown) | 10.3
33 | Cc1ccc(/C=C/C(=O)Nc2cccc(S(=O)(=O)N3CCOCC3)c2)o1 | -19.9
34 | COc1ccc(CCNC(=O)c2c(N)n(CCN3CCOCC3)c3nc4ccccc4nc23)cc1OC | -8.6
35 | O=C(NCCC1CCCCN1S(=O)(=O)c1ccccc1)C(=O)Nc1ccccc1 (stereo not shown) | -12.3
36 | Cc1ccc(C2=CC(c3ccccc3)n3ncnc3N2)cc1 (stereo not shown) | -15.8
37 | COc1ccc(C2=NOC(C)(c3nnc(-c4ccncc4)o3)C2)cc1 (stereo not shown) | 1.73
38 | CN(C)CCOC(c1ccc(Cl)cc1)c1ccccn1.O=C(O)/C=C/C(=O)O (stereo not shown) | -43
39 | Cc1ccc2cc3cc(C(=O)NCCCN4CCc5ccccc5C4)oc3nc2c1 | -54.9
40 | CC(C)Oc1cccc(C(=O)Nc2ccc(N3CCN(S(C)(=O)=O)CC3)cc2)c1 | -0.708
41 | CN(Cc1ccccc1)C1=CC(=[N+]2CCCC2)CC(C)(C)C1.[I-] | -55.4
42 | O=C(c1cc(COc2ccc(F)cc2F)on1)N1CCOCC1 | 17.7
43 | COc1cc([N+](=O)[O-])ccc1NC(=O)NCc1ccccn1 | 11.7
44 | CCCC(=O)c1ccc(-c2ccccc2)cc1 | -4.95
45 | CN1CCC(C(=O)N2CCCC(C(=O)c3ccc4c5c(cccc35)CC4)C2)CC1 (stereo not shown) | -61.1
46 | CCN(CC)S(=O)(=O)c1ccc2nc(CCl)[nH]c2c1 | -16.7

Row | SMILES | hERG current change (%, negative = inhibition) at 10uM [%]
47 | COc1ccc(OC)c(CNc2ccc3c(c2)nc(C)n3C)c1 | -68.4
48 | CCCn1c2ccccc2c2cnn(CC(=O)NCCCN3CCCC(C)C3)c(=O)c21 (stereo not shown) | -70.8
49 | COc1cccc(N(CC(=O)NCc2ccccc2)C(=O)CCC(=O)Nc2nccs2)c1 | 10.8
50 | CC(C)n1cnc2cc(NCc3ccccc3O)ccc21 | 3.94
51 | Cc1ccc(C)c2c1N(Cc1ccccc1)C(=O)C21OCCO1 | -21.8
52 | O=C(CN1CCN(Cc2ccccc2)CC1)Nc1ccc(F)c(F)c1.O=C(O)C(=O)O | -57.1
53 | CCOc1ccc(CN2CCN(c3ncnc4scc(-c5ccccc5)c34)CC2)cc1 | -75.3
54 | COc1cc2c(cc1O)C[C@H]1c3c(cc(O)c(OC)c3-2)CCN1C | -70.1
55 | CC(C)Cc1nnc(NC(=O)C2CC(=O)N(Cc3ccccc3)C2)s1 (stereo not shown) | 0.385
56 | Nc1c(C(=O)NCc2ccc3c(c2)OCO3)c2nc3ccccc3nc2n1CCCN1CCOCC1 | 1.46
57 | COc1ccccc1/C=C/C(=O)NCC(=O)N1CCC(N(C)C2CCCC2)CC1 | -35
58 | O=[N+]([O-])c1nn(-c2ccccc2)n(O)c1=NC1CCN(Cc2ccccc2)CC1 | -58.1
59 | COc1ccc(S(=O)(=O)N2CCOCC2)cc1NC(=O)CC1CCCC1 | -6.2
60 | O=S(=O)(c1ccc(Br)cc1)N1CCn2c(nc3ccccc32)C1 | -7.4
61 | COC(=O)[C@@H]1C[C@@]2(O)[C@H](O)[C@H](O)[C@H](O)C[C@H]2N1Cc1ccc(C(F)(F)F)cc1 | 13.2
62 | CCN(CC)C(=O)C1CCN(CC2CC=CCC2)CC1 (stereo not shown) | -0.0716
63 | CCOC(=O)C1CCN(C(=O)c2ccc(N3CCOCC3)c([N+](=O)[O-])c2)CC1 | -41.8
64 | COC(=O)[C@@H](NC(=O)NCc1ccco1)C(C)C | 2.75
65 | O/N=C/c1ccccc1OCc1ccc(Cl)cc1 | 5.5
66 | COc1ccc(NC(=O)C(=O)NCCN2CCN(C(=O)c3cccc(Br)c3)CC2)cc1 | -31
67 | O=C(CN1CCN(Cc2ccc(Cl)cc2)C1=O)NCCCN1CCOCC1 | -2.85
68 | Cn1c(CCN2CCCC2)nc2cc(NS(=O)(=O)c3ccc(Cl)cc3)ccc21 | -84
69 | Fc1ccc(CN2CCC(Cc3ccccc3)CC2)cc1F | 2.03

Row | SMILES | hERG current change (%, negative = inhibition) at 10uM [%]
70 | COc1ccc(Nc2cc(C)nc(N3CCOCC3)n2)cc1 | -12.2
71 | COc1ccc(O)c(C(=O)c2cnc3c(c2)c(-c2ccc(F)cc2)c(C#N)c(=O)n3C)c1 | 12.6
72 | O=C(CSc1nnc(-c2ccncc2)n1Cc1ccco1)c1ccc(Cl)cc1 | -46
73 | O=C(CSC1=NNC(c2ccccn2)S1)Nc1cccc(Cl)c1 (stereo not shown) | 12.6
74 | CC(=O)N1CCN(CC(=O)Nc2ccc(C)c(F)c2)CC1.Cl | 0.314
75 | COc1cccc(C(=O)NCc2nnc(SCC(=O)Nc3nccs3)n2-c2cccc(C)c2)c1 | -18.3
76 | COc1ccc(C(C(N)=O)c2ncc(C(F)(F)F)cc2Cl)cc1 (stereo not shown) | 4.78
77 | OC(CNCc1ccc2c(c1)OCO2)COc1ccccc1 (stereo not shown) | -5.74
78 | CCOC(=O)c1sc2nc(C)nc(NCc3ccc(F)cc3)c2c1C | 17.2
79 | O=C(O)C(=O)O.OCCN1CCN(CC(O)COC(c2ccc(F)cc2)c2ccc(F)cc2)CC1 (stereo not shown) | -61.9
80 | COc1ccc(OCC(=O)N2CCN(S(=O)(=O)c3ccc(Cl)s3)CC2)cc1 | -0.573
81 | CC(=O)Nc1ccc(OCc2cccc([N+](=O)[O-])c2)cc1 | 8.84
82 | CCc1cccc(C)c1NC(=O)CCOc1ccccc1 | 3.79
83 | CCN(C(=O)CSc1ccc2c(c1)OCCO2)C1CCS(=O)(=O)C1 (stereo not shown) | 9.65
84 | NC(=O)CSc1nnc(-c2ccccn2)n1Cc1ccco1 | 4.36
85 | Cn1c(CO)cnc1SCc1ccc(Cl)cc1 | 0.94
86 | C=CCN1C(=O)c2ccc(C(=O)N(C)CC(=O)Nc3ccccc3Br)cc2C1=O | 4.17
87 | CCCN1C2CCCC1CC(NC(=S)Nc1cc(C)cc(C)c1)C2 (stereo not shown) | -83.7
88 | CC(C)Sc1cc(N2CCCC2)nc(-c2ccccc2)n1 | -5.24
89 | COc1ccc(/C=N/N2C(=O)CN(C(=O)c3ccccc3)C2c2ccc(OC)cc2)cc1 (stereo not shown) | -4.19
90 | O=C(COc1ccccc1Cl)N1CCN(c2ccc([N+](=O)[O-])c(N3CCOCC3)c2)CC1 | -25.7
91 | COc1ccc(-c2nnnn2C)cc1S(=O)(=O)NCc1ccccc1 | -13.9
